In all, about 1,700 compounds were measured (“T3 sensor activation Q score (MG/GFP ratio z-score vs DMSO controls)”: median about 0.25, highest 2% from about 1.9 on). For the sample, the highest values were picked, then their nearest neighbours and some compounds at random.
tested on: ppGalNAc-T3 sensor; test: T3 sensor activation Q score (MG/GFP ratio z-score vs DMSO controls) (SD units); higher = more sensor activation (inhibition of ppGalNAc-T3 glycosylation); details: HEK293 sensor cells; 10 µM; 6 h
Procedure: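 Cells were treated with compound at 10 uM for 6 h, then MG/GFP ratio was read by flow cytometry (10,000 cells per well, duplicate wells). Q = (R - R_neg)/SD_neg relative to DMSO vehicle controls; the signal rises when the glycosyltransferase is inhibited.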

SMILES | T3 sensor activation Q score
Nc1ccc(NC(=O)c2ccc(C(=O)Nc3ccc(N)cc3)cc2)cc1 | 1.05
Cc1cc(C)c(C#N)c(Sc2nc(C)c([N+](=O)[O-])c(C)c2C#N)n1 | -0.15
Nc1ccc(N=Nc2ccc(O)cc2)c(N)n1 | 1.5
CN=C1C=C/C(=N/N=c2/ccn(O)cc2C)C=C1C | 0.15
COC(=O)C1(F)C(=O)NC(=O)NC1OC (configuration not stated) | 0.6
CC(C)(C)N1CC(OC(N)=O)C1 | 1.65
N[C@H](C(=O)O)[C@H]1ON=C(Cl)[C@H]1O | -0.15
O=C(Nc1ccc2ncccc2c1)Nc1ccc2ncccc2c1 | 0.15
O=c1[nH]c(SCc2ccccc2[N+](=O)[O-])nc2nc[nH]c12 | 0.3
NC1(N2SC(S)=C3CCCC=C32)CCCCC1 | 0.75
Cc1cc2nc(CS)[nH]c2cc1C | -1.1
c1ccc(Nc2cccc3c(Nc4ccccc4)cccc23)cc1 | -0.45
CCCCOc1ccc(N=Nc2ccc(N)nc2N)cn1 | 1.7
CCOC(=O)c1nnsc1-c1ccc(-c2snnc2C(=O)OCC)cc1 | 0.95
c1ccc2[nH]c(-c3ccncc3)nc2c1 | 0.2
CNC(=O)c1ccccc1Sc1ccc2c(/C=C/c3ccccn3)n[nH]c2c1 | 0.7
O=[N+]([O-])C1C(c2ccccc2)C12c1ccccc1-c1ccccc12 (configuration not stated) | 3.55
c1ccc2c(c1)[nH]c1c3ccccc3sc21 | -0.95
COc1cccc(/C=C2\CCc3ccccc3C2=O)c1 | -0.1

SMILES | T3 sensor activation Q score
Cc1cnc2cc(Cl)ccc2c1SCC(=O)O | 0.5
Cc1ccc(NC(=O)Nc2cccnc2)cc1NC(=O)Nc1cccnc1 | 0.95
O=C1OCC/C1=C\NCCCCCCCCN/C=C1\CCOC1=O | 1.2
Nc1ccc(S(=O)(=O)NCC2CCCCO2)cc1 (configuration not stated) | 1.6
Clc1ncnc2[nH]ccc12 | -0.05
Cc1cc(=O)c2c(=O)[nH][nH]c2[nH]1 | -1.35
Cc1ccc(CC#N)c(-c2c(CC#N)ccc(C)c2C)c1C | -0.85
Oc1ccccc1Nc1ccccn1 | 1.75
O=C(Nc1ccc(Nc2ccncc2)cc1)c1ccc(Nc2ccnc3ccc([N+](=O)[O-])cc23)cc1[N+](=O)[O-] | -1.4
COC1C(=O)CCC2(CO2)C1(O)C1(C)OC1CC=C(C)C (configuration not stated) | -1.6
CN(C)S(=O)(=O)Nc1cccc(Br)c1 | 1.8
CC(C)(C)n1nc(C2CC2)cc1NC(=O)Nc1ccccc1 | 0.25
OCc1nc2nc(Cl)c(Cl)nc2[nH]1 | -1.15
O=S(=O)(c1ccc2c(c1)CCCN2)N1CCC[C@H]2CCCC[C@@H]21 | 0.2
O=C(O)CCC(=O)c1ccc2ccc3cccc4ccc1c2c34 | 1.75
C#CC1(O)CCC2C3CCC4=Cc5oncc5CC4(C)C3CCC21C (configuration not stated) | 0.1
O=C(Nc1ccc(Nc2ccncc2)cc1)c1ccc([N+](=O)[O-])cc1 | 0.75
Clc1cc2c(nn1)Nc1ccccc1S2 | 0.2

Source: the supplement of paper PMC5407854, “Inhibitor of ppGalNAc-T3-mediated O-glycosylation blocks cancer cell invasiveness and lowers FGF23 levels” (eLife, 2017)
